We go through 20 molecules from PubChem BioAssay.

A number with no mark means an inactive call. For some of these results: Potency and affinity values are given separately. Active and inactive are the calls of the source. Unless noted, no rule for the calls is given here.

Assay [1] can be described thus: antimalarial activity against Dd2 strain (AID 2302;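 active = growth inhibition above 50% at the single 2 µM test dose, taken to imply half-maximal potency below 2 µM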;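 also: 0% = DMSO untreated growth and 100% = chloroquine plus artemisinin killed control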). As to conditions: P. falciparum Dd2 in RBCs, LDH growth readout, 72 h; at 2 µM; hits give high values.
The nature of assay [2]: human hepatoma cell viability loss – ATP luminescence, cytotoxicity control for P. falciparum antimalarial project, primary screen (AID 2303;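 active = inhibition above 50%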;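 also: 0% = DMSO wells and 100% = digitonin-killed cells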). As to conditions: HepG2 viability, 24-48 h, at 10 µM, hits give high values.
Assay [3] deals with L-lactate dehydrogenase (Plasmodium falciparum (isolate CDC / Honduras)) (UniProt Q27743). The assay can be described thus: PfLDH activity inhibition – cell lysate, 3D7 strain, counter-screen for P. falciparum growth inhibition project (AID 2304).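 Also: 0% = vehicle and 100% = reference inhibitor.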 The note with it: P. falciparum 3D7 crude extract, LDH APAD/NBT absorbance; at 2 µM; hits give high values.
Assay [4] in a line: inhibition of 3D7 malaria parasite growth – strain 3D7 (AID 2306).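 Also: 0% = DMSO wells and 100% = chloroquine plus artemisinin control wells.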 As to conditions: P. falciparum 3D7 erythrocytic growth, LDH absorbance, 72 h; at 2 µM; hits give high values.
The target in assay [5] is Calcium-dependent protein kinase 1 (Plasmodium falciparum (isolate 3D7)) (UniProt P62344). The assay can be described thus: PfCDPK1 kinase inhibitors, biochemical, TCAMS library (AID 1159585; cut-off not given, nearly all actives have IC50 up to about 0.98 µM;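 also: inhibitors leave more ATP so luminescence rises with inhibition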). The note with it: recombinant PfCDPK1, Kinase-Glo ATP depletion luminescence.
In assay [6] the target is Plasmodium falciparum protein kinase 6 (PK6, PF3D7_1337100) (UniProt Q8IDW1). The assay can be described thus: PfPK6 kinase inhibitors, biochemical, TCAMS library (AID 1159586). As to conditions: recombinant PfPK6, Kinase-Glo ATP depletion luminescence.
Assay [7] concerns the target Protein kinase 7 (PK7), Plasmodium falciparum 3D7 (PF3D7_0213400) (UniProt Q7YTF7). In words: inhibition of Plasmodium PK7 catalytic activity – biochemical, TCAMS antimalarial set, Kinase-Glo luminescence (AID 1159587). As to conditions: recombinant PfPK7, Kinase-Glo ATP depletion luminescence.
In assay [8] the target is Calcium-dependent protein kinase 4 (Plasmodium falciparum (isolate 3D7)) (UniProt Q8IBS5). The assay can be described thus: PfCDPK4 kinase inhibitors, biochemical, TCAMS library (AID 1159588; cut-off not given, nearly all actives have IC50 up to about 0.91 µM). The note with it: recombinant PfCDPK4, Kinase-Glo ATP depletion luminescence.
Chain of Calcium-dependent protein kinase 4 (Plasmodium falciparum (isolate 3D7)) (Q8IBS5 whole entry, looked up): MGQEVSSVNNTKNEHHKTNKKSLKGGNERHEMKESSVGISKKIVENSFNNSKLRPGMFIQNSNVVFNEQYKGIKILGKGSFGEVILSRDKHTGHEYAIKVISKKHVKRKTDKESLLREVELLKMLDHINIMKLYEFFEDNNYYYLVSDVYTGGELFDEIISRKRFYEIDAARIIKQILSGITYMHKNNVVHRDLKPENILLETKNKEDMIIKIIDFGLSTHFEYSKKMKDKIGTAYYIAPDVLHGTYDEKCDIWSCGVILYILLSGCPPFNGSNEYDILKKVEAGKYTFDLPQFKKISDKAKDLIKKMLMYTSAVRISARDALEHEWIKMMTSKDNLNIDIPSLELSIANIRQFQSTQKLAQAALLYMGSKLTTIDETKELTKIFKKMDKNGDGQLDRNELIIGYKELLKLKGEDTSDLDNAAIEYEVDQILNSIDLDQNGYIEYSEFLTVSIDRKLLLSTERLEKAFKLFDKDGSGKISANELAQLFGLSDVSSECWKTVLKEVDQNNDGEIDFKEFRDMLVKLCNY

Chain of Protein kinase 7 (PK7), Plasmodium falciparum 3D7 (PF3D7_0213400) (Q7YTF7 1-343): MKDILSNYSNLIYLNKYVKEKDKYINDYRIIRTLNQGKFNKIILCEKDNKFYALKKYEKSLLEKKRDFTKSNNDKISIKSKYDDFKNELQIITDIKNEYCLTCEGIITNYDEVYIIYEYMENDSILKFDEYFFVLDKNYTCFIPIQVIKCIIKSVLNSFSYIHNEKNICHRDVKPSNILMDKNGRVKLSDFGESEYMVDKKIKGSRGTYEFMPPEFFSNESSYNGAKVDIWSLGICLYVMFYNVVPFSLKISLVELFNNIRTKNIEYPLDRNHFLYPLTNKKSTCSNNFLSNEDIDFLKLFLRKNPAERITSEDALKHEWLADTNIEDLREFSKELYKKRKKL
Chain of L-lactate dehydrogenase (Plasmodium falciparum (isolate CDC / Honduras)) (Q27743 whole entry, looked up): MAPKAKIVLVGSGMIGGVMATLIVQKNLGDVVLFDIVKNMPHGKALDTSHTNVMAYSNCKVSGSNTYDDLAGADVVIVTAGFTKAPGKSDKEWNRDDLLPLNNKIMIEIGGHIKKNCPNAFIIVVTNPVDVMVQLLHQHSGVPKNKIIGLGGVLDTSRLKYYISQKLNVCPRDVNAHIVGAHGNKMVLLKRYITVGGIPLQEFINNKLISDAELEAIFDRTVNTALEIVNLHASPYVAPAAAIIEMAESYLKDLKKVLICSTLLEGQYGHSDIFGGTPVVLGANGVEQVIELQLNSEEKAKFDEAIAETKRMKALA
Chain of Plasmodium falciparum protein kinase 6 (PK6, PF3D7_1337100) (Q8IDW1 1-305): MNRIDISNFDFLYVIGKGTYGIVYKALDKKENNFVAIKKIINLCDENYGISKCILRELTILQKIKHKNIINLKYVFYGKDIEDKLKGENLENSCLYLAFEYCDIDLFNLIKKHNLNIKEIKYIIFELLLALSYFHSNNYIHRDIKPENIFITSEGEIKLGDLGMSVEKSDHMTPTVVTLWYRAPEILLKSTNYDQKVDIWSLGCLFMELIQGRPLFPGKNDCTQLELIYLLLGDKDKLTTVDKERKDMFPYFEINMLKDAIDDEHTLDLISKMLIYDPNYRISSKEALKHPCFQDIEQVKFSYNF
Chain of Calcium-dependent protein kinase 1 (Plasmodium falciparum (isolate 3D7)) (P62344 whole entry, looked up): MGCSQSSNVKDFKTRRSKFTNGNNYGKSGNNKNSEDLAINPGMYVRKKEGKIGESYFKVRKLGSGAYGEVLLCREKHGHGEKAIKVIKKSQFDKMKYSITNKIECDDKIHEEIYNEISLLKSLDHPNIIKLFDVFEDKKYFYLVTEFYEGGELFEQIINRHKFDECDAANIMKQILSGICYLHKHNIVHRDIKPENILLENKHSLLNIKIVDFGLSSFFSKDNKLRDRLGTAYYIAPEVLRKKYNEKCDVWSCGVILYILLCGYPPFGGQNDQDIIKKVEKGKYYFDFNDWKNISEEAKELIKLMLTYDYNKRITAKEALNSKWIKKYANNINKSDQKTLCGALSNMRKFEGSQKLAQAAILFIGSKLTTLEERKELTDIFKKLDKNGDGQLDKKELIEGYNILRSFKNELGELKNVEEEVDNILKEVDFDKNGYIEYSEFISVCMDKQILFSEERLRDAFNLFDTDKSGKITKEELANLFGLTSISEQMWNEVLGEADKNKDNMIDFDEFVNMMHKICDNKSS

As to `O=C(Nc1cccc(CN2CCCN(Cc3ccc(O)cc3)CC2)c1)c1cc2ccccc2s1`, the growth inhibition in assay [1] was 90% (active); in assay [4], 100% (active). Also, the inhibition in assay [2] was 27%; in assay [3] it was -7%. Also, the result in assay [5], in assay [6], in assay [7] and in assay [8] was inactive.

Take `COc1ccccc1N1CCN(C(C(=O)NCc2ccc3c(c2)OCO3)c2ccc(C)cc2)CC1` (stereo not given): the figures for the growth inhibition in assay [1] and in assay [4] were 81% (active) and 85% (active), respectively. Moreover, the inhibition is 1% in assay [2] and 2% in assay [3]. Moreover, the result in assay [5], in assay [6], in assay [7] and in assay [8] was inactive.

Regarding `CCC(C)NS(=O)(=O)c1ccc2nc(Nc3ccc(C)c(Cl)c3)n([C@H](C)C(C)(C)C)c2c1` (stereo not given in full), the growth inhibition is 100% (active) in assay [1] and 98% (active) in assay [4]. The inhibition in assay [2] is 8%; in assay [3], -5%. Moreover, the outcome in assay [5], in assay [6], in assay [7] and in assay [8] was inactive.

As for `Cc1cc(CNC(=O)c2ccc(-c3ccc(-c4nc5ccc(C(F)(F)F)cc5[nH]4)s3)cc2)on1`, the growth inhibition was 56% (active) in assay [1] and 93% (active) in assay [4]. The inhibition in assay [2] is 15%; in assay [3], -1%. Moreover, the outcome in assay [5], in assay [6], in assay [7] and in assay [8] was inactive.

As to `O=C(Nc1cccc(C(F)(F)F)c1)Nc1ccc(F)c([N+](=O)[O-])c1`, the growth inhibition in assay [1] was 100% (active); in assay [4], 101% (active). Also, the inhibition is 43% in assay [2] and -4% in assay [3]. Moreover, the outcome in assay [5], in assay [6], in assay [7] and in assay [8] was inactive.

Consider `COc1ccc2nccc([C@@H](O)CN3CCC(NCc4cc5oc(=O)n(C)c5cc4F)CC3)c2c1`, for which the growth inhibition in assay [1] was 72% (active); in assay [4], 99% (active). The inhibition in assay [2] was -3%; in assay [3], -2%. For the same molecule, the outcome in assay [5], in assay [6], in assay [7] and in assay [8] was inactive.

As for `COc1ccc(C(=O)N[C@@H](CC(C)C)C(=O)N[C@H](/C=N/NC(=O)c2ccccc2)CCc2ccccc2)cc1OCCN1CCOCC1`, the growth inhibition is 86% (active) in assay [1] and 96% (active) in assay [4]. Further, the inhibition was 2% in assay [2] and 1% in assay [3]. Also, the result in assay [5], in assay [6], in assay [7] and in assay [8] was inactive.

For the molecule `O=C(Nc1cccc(OC2CCN(Cc3ccccc3)CC2)c1)c1ccc([N+](=O)[O-])cc1`, the growth inhibition was 2% in assay [1] and 100% (active) in assay [4]. Besides, the inhibition was 6% in assay [2] and 3% in assay [3]. For the same molecule, the result in assay [5], in assay [6], in assay [7] and in assay [8] was inactive.

Consider `O=S(=O)(Nc1cccc(CCN2CCCCC2CCN2CCCC2)c1)c1ccc(-c2ccccc2)cc1` (stereo not given), for which the growth inhibition was 5% in assay [1] and 99% (active) in assay [4]. The results for the inhibition in assay [2] and in assay [3] were 31% and 0%, respectively. The outcome in assay [5], in assay [6], in assay [7] and in assay [8] was inactive.

Consider `COc1ccc(CON2C(N)=NC(N)=NC2(C)C)cc1OC`, for which the results for the growth inhibition in assay [1] and in assay [4] were 97% (active) and 96% (active), respectively. Moreover, the figures for the inhibition in assay [2] and in assay [3] were 68% (active) and 1%, respectively. Moreover, the outcome in assay [5], in assay [6], in assay [7] and in assay [8] was inactive.

Regarding `O=C(Nc1ccc(C(=O)N(Cc2ccc3c(c2)OCO3)C2CCCC2)cc1)c1cccs1`, the growth inhibition in assay [1] is 95% (active); in assay [4] it was 97% (active). Also, the inhibition was 14% in assay [2] and 4% in assay [3]. Also, the result in assay [5], in assay [6], in assay [7] and in assay [8] was inactive.

In the case of `Cc1cc(N[C@@H](Cc2ccccc2)C(=O)NCCCOC(C)C)nc(NCCc2ccc(F)cc2)n1`, the growth inhibition in assay [1] was 36%; in assay [4], 101% (active). The inhibition in assay [2] is 15%; in assay [3] it was 0%. Moreover, the result in assay [5], in assay [6], in assay [7] and in assay [8] was inactive.

In the case of `Cc1cc(N2CCOCC2)nc2ccc(NC(=O)c3ccc(Cl)c([N+](=O)[O-])c3)cc12`, the growth inhibition in assay [1] was 15%; in assay [4], 98% (active). Moreover, the inhibition in assay [2] is 12%; in assay [3], 3%. Further, the result in assay [5], in assay [6], in assay [7] and in assay [8] was inactive.

Regarding `NC(N)=NC(=O)Nc1cc(F)c(Cl)c(Br)c1`, the growth inhibition was 50% (active) in assay [1] and 101% (active) in assay [4]. Further, the inhibition in assay [2] was -3%; in assay [3] it was 1%. Besides, the outcome in assay [5], in assay [6], in assay [7] and in assay [8] was inactive.

With `O=C(O)C1Cc2c([nH]c3ccccc23)C(c2ccc(Cl)cc2Cl)N1` (stereo not given), the figures for the growth inhibition in assay [1] and in assay [4] were 100% (active) and 91% (active), respectively. Moreover, the inhibition in assay [2] is 7%; in assay [3] it was 0%. The result in assay [5], in assay [6], in assay [7] and in assay [8] was inactive.

As for `CC[C@H]1CN(CCCC(=O)c2ccccc2)CC[C@H]1CCCc1ccnc2ccc(OC(=O)c3ccccc3)cc12`, the growth inhibition is 68% (active) in assay [1] and 83% (active) in assay [4]. Also, the figures for the inhibition in assay [2] and in assay [3] were 28% and 1%, respectively. For the same molecule, the result in assay [5], in assay [6], in assay [7] and in assay [8] was inactive.

As to `Cc1cc2nc(-c3cc(-c4cccc(NS(C)(=O)=O)c4)cnc3N)[nH]c2cc1C`, the growth inhibition in assay [1] was 32%; in assay [4], 102% (active). The figures for the inhibition in assay [2] and in assay [3] were 43% and -2%, respectively. Also, the result in assay [5], in assay [6], in assay [7] and in assay [8] was inactive.

`COc1ccc(Cn2c(Nc3cccc(C(F)(F)F)c3)nc3cc(C(=O)NC(C)C)cnc32)cc1Cl`: the results for the growth inhibition in assay [1] and in assay [4] were 81% (active) and 85% (active), respectively. For the same molecule, the inhibition in assay [2] is -6%; in assay [3] it was 1%. Moreover, the outcome in assay [5], in assay [6], in assay [7] and in assay [8] was inactive.

`COc1cc([N+](=O)[O-])ccc1NC(=O)c1cc(Cl)ccc1O`: the growth inhibition in assay [1] is 100% (active); in assay [4], 87% (active). Also, the values for the inhibition in assay [2] and in assay [3] were 92% (active) and 6%, respectively. Besides, the result in assay [5], in assay [6], in assay [7] and in assay [8] was inactive.

Regarding `CC(=O)N/N=C/[C@H](CCc1ccccc1)NC(=O)[C@H](CC(C)C)NC(=O)c1ccc(F)cc1`, the growth inhibition in assay [1] was 86% (active); in assay [4] it was 95% (active). Moreover, the inhibition is 2% in assay [2] and -4% in assay [3]. Moreover, the result in assay [5], in assay [6], in assay [7] and in assay [8] was inactive.
